# Source: ChEMBL document CHEMBL2218924, “A broad activity screen in support of a chemogenomic map for kinase signalling research and drug discovery” (Biochem J, 2013)
# What was measured:
# [1] = target: T1, Serine/threonine-protein kinase Nek2 (Homo sapiens) (UniProt P51955); conditions: at 1 µM
# T1 sequence (whole entry): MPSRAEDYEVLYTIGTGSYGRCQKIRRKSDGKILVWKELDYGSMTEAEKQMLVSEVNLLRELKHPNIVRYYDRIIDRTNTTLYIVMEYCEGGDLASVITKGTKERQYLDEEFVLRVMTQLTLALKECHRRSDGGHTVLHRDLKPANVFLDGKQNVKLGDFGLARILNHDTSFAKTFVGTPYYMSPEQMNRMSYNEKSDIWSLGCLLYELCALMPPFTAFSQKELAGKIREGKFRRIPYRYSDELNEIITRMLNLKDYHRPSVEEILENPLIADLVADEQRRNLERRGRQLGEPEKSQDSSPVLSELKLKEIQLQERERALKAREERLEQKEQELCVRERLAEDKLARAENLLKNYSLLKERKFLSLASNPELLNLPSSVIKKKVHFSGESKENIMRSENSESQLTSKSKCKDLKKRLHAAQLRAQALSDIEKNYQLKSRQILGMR
# [2] = target: T1, Serine/threonine-protein kinase Nek2 (Homo sapiens); conditions: at 10 µM
# [3] = target: T2, Serine/threonine-protein kinase Nek3 (Homo sapiens) (UniProt P51956); conditions: at 1 µM
# T2 sequence (whole entry): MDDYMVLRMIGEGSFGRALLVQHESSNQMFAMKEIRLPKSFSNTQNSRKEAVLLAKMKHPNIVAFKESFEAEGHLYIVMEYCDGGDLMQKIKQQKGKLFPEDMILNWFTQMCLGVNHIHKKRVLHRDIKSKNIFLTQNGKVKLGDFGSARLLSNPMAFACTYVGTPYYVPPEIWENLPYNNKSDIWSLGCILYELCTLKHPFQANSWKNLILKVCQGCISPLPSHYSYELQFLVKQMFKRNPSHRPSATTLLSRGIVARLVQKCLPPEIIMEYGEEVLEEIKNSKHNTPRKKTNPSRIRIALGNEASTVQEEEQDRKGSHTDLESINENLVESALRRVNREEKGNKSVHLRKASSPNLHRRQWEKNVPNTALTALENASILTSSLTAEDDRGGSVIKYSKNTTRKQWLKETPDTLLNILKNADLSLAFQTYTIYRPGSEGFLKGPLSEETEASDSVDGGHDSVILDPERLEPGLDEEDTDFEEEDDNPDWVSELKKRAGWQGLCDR
# [4] = target: T2, Serine/threonine-protein kinase Nek3 (Homo sapiens); conditions: at 10 µM
# [5] = target: Serine/threonine-protein kinase tousled-like 2 (Homo sapiens) (UniProt Q86UE8); conditions: at 1 µM
# [6] = target: Serine/threonine-protein kinase tousled-like 2 (Homo sapiens) (UniProt Q86UE8); conditions: at 10 µM
# [7] = target: T3, Testis-specific serine/threonine-protein kinase 1 (Homo sapiens) (UniProt Q9BXA7); conditions: at 1 µM
# T3 sequence (whole entry): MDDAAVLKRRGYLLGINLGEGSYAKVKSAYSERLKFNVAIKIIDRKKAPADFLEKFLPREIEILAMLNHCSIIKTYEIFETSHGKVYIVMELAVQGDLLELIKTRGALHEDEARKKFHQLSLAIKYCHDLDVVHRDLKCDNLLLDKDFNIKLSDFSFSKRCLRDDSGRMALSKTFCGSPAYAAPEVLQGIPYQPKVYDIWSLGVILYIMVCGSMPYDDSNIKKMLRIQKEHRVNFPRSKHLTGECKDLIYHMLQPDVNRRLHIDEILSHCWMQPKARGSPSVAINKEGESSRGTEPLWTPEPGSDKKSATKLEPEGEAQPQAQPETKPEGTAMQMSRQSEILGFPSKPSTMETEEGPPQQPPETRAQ
# [8] = target: T3, Testis-specific serine/threonine-protein kinase 1 (Homo sapiens); conditions: at 10 µM
# [9] = target: T4, Testis-specific serine/threonine-protein kinase 2 (Homo sapiens) (UniProt Q96PF2); conditions: at 1 µM
# T4 sequence (whole entry): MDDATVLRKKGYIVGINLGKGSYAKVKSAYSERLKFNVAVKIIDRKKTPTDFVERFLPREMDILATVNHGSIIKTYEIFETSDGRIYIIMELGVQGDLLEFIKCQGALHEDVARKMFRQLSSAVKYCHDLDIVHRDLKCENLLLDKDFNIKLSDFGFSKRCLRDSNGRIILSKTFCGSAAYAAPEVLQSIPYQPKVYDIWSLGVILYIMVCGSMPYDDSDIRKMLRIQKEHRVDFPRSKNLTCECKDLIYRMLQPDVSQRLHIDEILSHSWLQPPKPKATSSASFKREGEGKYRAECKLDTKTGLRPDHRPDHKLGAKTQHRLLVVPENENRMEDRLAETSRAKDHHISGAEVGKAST
# [10] = target: T4, Testis-specific serine/threonine-protein kinase 2 (Homo sapiens); conditions: at 10 µM
# Sequence of Serine/threonine-protein kinase tousled-like 2 (Homo sapiens) (Q86UE8 whole entry, looked up): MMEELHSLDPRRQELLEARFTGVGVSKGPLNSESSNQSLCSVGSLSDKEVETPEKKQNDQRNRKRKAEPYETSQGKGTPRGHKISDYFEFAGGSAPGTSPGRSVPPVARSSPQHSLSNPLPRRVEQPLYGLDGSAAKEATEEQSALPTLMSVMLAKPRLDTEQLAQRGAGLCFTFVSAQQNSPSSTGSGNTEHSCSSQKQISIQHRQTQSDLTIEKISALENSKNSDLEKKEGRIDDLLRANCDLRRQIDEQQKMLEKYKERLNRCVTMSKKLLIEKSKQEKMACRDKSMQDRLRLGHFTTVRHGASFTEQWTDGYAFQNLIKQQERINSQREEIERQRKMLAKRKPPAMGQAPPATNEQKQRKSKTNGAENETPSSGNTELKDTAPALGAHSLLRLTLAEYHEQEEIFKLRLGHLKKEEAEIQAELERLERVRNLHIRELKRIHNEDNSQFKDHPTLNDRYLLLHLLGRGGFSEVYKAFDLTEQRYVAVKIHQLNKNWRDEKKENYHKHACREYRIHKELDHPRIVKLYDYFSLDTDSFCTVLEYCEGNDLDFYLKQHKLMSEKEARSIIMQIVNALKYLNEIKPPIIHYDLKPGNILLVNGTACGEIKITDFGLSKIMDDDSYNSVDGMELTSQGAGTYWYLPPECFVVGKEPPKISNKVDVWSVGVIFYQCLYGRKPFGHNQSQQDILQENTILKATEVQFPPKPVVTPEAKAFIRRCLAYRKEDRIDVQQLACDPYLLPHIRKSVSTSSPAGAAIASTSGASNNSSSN
structure (smiles),measurement,setting,value
O=C1Nc2ccc3ncsc3c2/C1=C/c1c[nH]cn1,residual activity,[1],64%
same,residual activity,[2],39%
same,residual activity,[3],102%
same,residual activity,[4],32%
same,residual activity,[5],19%
same,residual activity,[6],3%
same,residual activity,[7],68%
same,residual activity,[8],31%
same,residual activity,[9],89%
same,residual activity,[10],86%
CCC(=O)Nc1ccc2ncnc(Nc3cccc(Br)c3)c2c1,residual activity,[9],95%
O=C1NC(=O)c2c1c1c3ccccc3n3c1c1c2c2ccccc2n1C1CCC3O1,residual activity,[5],62%
same,residual activity,[6],68%
same,residual activity,[7],92%
same,residual activity,[8],70%
same,residual activity,[9],82%
same,residual activity,[10],96%
COc1ccc2c(c1)/C(=C/c1cnc[nH]1)C(=O)N2,residual activity,[5],63%
same,residual activity,[6],11%
CC(=O)c1ccc(N2CCOCC2)cc1O,residual activity,[9],89%
O=C1NC(=O)c2cc(Nc3ccc(F)cc3)c(Nc3ccc(F)cc3)cc21,residual activity,[9],91%
c1cc(-c2cnn3cc(-c4ccc(OCCN5CCCCC5)cc4)cnc23)ccn1,residual activity,[2],86%
same,residual activity,[6],74%
same,residual activity,[7],76%
same,residual activity,[8],45%
COC(=O)[C@@]1(O)C[C@H]2O[C@]1(C)n1c3ccccc3c3c4c(c5c6ccccc6n2c5c31)C(=O)NC4,residual activity,[1],75%
same,residual activity,[2],29%
same,residual activity,[3],65%
same,residual activity,[4],53%
same,residual activity,[5],1%
same,residual activity,[6],0%
same,residual activity,[7],-1%
same,residual activity,[8],0%
same,residual activity,[9],8%
same,residual activity,[10],0%
N/C(=N\[N+](=O)[O-])N/N=C\c1ccc(-c2cccc([N+](=O)[O-])c2)o1,residual activity,[3],74%
same,residual activity,[4],93%
same,residual activity,[5],95%
same,residual activity,[6],90%
same,residual activity,[9],91%
same,residual activity,[10],80%
Ic1cccc(CSc2nnc(-c3ccncc3)o2)c1,residual activity,[9],87%
